The values that follow come from ChEMBL document CHEMBL2218924, “A broad activity screen in support of a chemogenomic map for kinase signalling research and drug discovery” (Biochem J, 2013).

Experiment [1] concerns the target T1, Ephrin type-A receptor 3 (Homo sapiens) (UniProt P29320).
T1 sequence (whole entry): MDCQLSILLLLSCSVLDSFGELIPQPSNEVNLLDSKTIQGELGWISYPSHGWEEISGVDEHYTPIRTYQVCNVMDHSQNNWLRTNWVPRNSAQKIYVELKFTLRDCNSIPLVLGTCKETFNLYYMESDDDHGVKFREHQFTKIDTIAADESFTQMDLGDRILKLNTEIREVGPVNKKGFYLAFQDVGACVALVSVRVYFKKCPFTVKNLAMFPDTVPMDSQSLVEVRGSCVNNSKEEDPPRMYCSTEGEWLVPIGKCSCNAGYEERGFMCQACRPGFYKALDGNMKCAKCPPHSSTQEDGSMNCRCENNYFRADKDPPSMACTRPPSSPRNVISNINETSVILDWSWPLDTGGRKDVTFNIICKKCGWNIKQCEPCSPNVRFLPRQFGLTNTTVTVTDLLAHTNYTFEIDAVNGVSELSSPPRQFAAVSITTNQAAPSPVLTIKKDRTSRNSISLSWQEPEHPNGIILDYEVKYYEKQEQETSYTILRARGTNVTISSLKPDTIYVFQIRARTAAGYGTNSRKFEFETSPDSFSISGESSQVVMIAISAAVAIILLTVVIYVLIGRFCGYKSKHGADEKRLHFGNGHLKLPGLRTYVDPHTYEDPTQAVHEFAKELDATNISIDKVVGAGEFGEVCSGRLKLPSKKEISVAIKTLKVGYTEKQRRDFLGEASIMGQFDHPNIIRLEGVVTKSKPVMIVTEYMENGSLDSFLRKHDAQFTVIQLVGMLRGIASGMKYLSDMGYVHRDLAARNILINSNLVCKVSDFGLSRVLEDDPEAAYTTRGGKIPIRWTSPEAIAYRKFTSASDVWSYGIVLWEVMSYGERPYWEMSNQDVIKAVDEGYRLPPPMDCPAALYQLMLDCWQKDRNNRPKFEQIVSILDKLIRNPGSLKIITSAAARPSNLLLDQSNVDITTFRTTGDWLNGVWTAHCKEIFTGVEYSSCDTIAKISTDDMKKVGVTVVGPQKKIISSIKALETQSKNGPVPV
The conditions noted are these: at 10 µM.

In experiment [2] the target is Ephrin type-A receptor 4 (Homo sapiens) (UniProt P54764). The conditions noted are these: at 1 µM.
Sequence of Ephrin type-A receptor 4 (Homo sapiens) (P54764 whole entry): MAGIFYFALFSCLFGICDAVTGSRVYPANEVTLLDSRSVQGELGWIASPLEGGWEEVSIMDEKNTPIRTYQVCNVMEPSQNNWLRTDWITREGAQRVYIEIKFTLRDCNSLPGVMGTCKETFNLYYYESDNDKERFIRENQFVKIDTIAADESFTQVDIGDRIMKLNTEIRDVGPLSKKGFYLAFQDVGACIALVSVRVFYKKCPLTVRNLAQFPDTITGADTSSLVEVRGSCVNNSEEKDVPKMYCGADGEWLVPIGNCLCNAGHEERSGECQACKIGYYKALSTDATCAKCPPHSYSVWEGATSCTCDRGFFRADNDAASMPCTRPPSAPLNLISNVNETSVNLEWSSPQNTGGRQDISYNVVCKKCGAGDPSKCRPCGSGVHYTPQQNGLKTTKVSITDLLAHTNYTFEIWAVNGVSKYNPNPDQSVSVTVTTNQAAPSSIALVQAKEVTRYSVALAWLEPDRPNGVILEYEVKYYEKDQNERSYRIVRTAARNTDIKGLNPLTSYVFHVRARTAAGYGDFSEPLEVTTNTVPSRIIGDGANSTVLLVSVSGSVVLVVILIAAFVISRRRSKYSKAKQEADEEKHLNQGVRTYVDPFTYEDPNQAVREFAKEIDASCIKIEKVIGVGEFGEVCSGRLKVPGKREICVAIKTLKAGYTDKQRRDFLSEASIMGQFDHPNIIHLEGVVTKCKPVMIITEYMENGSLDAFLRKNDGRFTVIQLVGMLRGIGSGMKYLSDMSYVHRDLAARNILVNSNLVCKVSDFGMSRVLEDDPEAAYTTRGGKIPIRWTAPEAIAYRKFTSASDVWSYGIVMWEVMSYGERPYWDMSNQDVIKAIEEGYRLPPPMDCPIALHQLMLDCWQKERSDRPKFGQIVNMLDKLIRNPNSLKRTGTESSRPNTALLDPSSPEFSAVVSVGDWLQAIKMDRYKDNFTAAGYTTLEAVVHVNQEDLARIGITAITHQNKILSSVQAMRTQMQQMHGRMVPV
The target is the same in experiment [3]. The conditions noted are these: at 10 µM.
The target of experiment [4] is Ephrin type-A receptor 5 (Homo sapiens) (UniProt P54756). The conditions noted are these: at 1 µM.
Sequence of Ephrin type-A receptor 5 (Homo sapiens) (P54756 whole entry): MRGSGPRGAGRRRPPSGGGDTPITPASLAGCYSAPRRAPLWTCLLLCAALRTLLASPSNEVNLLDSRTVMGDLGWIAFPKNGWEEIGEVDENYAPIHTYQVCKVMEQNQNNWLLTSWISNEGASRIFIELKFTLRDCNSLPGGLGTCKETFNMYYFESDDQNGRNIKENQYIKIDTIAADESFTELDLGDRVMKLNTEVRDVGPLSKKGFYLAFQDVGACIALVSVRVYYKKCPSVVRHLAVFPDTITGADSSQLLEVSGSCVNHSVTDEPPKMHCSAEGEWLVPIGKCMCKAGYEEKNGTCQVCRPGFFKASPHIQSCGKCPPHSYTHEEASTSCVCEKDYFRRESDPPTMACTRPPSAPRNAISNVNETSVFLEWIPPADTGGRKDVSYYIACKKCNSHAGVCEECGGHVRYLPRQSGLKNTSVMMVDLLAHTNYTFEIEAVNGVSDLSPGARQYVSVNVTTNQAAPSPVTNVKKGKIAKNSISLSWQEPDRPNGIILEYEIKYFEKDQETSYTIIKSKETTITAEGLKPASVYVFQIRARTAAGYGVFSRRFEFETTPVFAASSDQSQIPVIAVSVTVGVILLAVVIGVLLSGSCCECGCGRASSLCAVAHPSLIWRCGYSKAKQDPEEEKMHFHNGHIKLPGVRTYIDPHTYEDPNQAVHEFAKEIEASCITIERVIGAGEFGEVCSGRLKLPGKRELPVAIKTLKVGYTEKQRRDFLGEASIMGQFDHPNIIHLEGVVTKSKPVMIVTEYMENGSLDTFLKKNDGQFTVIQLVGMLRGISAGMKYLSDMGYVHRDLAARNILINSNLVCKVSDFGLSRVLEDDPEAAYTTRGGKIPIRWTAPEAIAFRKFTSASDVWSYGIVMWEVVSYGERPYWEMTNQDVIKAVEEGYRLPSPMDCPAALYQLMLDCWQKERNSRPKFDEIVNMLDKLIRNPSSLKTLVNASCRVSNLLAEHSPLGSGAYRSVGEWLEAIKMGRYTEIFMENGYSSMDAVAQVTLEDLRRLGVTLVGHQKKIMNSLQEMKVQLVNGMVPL
For experiment [5] the target is unchanged. The conditions noted are these: at 10 µM.
The target in experiment [6] is Ephrin type-A receptor 7 (Homo sapiens) (UniProt Q15375). The conditions noted are these: at 1 µM.
Sequence of Ephrin type-A receptor 7 (Homo sapiens) (Q15375 28-998 limits assumed): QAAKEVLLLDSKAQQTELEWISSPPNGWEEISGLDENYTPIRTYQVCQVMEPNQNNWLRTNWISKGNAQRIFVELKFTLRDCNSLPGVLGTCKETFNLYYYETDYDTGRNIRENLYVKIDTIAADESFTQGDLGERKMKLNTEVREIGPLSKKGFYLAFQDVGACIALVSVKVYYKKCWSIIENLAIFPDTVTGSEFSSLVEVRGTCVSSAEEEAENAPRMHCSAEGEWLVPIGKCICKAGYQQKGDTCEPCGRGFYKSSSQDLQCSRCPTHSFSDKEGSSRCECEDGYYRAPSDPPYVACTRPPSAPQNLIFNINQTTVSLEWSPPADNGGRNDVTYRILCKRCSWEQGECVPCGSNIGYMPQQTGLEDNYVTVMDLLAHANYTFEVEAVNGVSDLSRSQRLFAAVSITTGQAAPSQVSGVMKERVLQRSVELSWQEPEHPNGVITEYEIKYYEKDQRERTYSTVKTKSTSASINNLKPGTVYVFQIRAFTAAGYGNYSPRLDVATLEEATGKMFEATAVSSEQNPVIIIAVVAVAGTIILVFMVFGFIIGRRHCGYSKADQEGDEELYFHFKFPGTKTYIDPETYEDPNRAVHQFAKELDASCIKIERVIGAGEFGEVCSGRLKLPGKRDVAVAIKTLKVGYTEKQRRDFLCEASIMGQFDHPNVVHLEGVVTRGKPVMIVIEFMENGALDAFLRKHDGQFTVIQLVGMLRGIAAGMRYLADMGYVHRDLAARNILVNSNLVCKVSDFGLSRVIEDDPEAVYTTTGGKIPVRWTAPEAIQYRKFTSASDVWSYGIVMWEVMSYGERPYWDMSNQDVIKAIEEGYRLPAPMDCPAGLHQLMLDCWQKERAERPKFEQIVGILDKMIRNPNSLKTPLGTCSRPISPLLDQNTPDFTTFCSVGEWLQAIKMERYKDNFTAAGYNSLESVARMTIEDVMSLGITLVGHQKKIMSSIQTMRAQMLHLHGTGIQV
For experiment [7] the target is unchanged. The conditions noted are these: at 10 µM.
Experiment [8] has as its target T2, Ephrin type-A receptor 8 (Homo sapiens) (UniProt P29322).
T2 sequence (whole entry): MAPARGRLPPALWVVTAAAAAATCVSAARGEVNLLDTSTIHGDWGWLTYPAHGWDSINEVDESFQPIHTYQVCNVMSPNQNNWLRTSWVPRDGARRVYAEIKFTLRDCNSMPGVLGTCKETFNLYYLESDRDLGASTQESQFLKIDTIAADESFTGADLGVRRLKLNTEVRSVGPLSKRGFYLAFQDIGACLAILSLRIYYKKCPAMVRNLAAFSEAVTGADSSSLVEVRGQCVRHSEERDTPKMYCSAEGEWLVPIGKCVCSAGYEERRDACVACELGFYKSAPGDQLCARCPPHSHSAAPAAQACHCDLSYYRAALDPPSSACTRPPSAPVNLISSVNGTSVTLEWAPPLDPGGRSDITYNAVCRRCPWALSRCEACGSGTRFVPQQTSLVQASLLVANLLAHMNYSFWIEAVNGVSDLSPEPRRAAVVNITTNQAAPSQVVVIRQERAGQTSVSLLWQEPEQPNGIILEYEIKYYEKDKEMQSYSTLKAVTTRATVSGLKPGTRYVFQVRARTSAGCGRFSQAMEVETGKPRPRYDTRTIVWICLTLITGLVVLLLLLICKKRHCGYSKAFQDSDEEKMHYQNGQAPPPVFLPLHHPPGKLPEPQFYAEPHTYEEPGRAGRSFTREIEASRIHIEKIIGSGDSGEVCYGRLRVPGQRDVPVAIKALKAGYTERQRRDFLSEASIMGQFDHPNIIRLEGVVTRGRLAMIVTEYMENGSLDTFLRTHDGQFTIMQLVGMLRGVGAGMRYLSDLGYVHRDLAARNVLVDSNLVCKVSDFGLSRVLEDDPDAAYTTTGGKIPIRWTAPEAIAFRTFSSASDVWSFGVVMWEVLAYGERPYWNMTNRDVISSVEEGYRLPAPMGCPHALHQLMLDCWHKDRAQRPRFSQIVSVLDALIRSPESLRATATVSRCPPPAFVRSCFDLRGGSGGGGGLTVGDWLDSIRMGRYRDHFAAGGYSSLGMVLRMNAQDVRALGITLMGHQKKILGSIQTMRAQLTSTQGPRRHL
The conditions noted are these: at 1 µM.

Experiment [9] has as its target T2, Ephrin type-A receptor 8 (Homo sapiens). The conditions noted are these: at 10 µM.
Experiment [10] has as its target T3, Ephrin type-B receptor 1 (Homo sapiens) (UniProt P54762).
T3 sequence (whole entry): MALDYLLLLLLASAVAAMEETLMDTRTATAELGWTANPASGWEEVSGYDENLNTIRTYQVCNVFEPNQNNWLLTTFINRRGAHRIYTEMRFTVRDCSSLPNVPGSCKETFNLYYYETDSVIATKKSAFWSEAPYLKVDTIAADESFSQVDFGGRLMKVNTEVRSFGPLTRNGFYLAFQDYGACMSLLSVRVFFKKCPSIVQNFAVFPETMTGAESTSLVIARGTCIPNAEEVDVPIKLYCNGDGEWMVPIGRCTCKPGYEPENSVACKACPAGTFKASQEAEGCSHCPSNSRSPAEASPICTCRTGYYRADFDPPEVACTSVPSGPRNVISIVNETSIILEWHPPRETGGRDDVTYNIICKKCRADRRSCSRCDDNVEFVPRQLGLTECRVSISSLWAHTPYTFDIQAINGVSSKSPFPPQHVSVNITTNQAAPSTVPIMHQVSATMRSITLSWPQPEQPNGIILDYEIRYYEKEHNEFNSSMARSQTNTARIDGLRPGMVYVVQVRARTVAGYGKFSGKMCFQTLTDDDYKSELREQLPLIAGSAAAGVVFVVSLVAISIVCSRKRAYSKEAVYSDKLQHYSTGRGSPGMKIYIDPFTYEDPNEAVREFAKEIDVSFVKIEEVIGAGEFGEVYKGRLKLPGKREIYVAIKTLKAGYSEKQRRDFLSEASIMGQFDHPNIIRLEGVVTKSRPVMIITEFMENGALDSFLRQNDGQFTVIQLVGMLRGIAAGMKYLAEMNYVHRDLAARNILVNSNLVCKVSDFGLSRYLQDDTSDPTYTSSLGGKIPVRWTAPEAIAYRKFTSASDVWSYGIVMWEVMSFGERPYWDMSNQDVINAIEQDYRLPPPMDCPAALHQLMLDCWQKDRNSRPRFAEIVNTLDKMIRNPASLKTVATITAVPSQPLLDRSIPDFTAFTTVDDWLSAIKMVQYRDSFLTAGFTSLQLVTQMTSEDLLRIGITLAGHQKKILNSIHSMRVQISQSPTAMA
The conditions noted are these: at 1 µM.

Consider `CO[C@H]1[C@@H](OC)C[C@H](C)[C@@H](OC)C2=CC(=O)C=C(NC(=O)/C(C)=C/C=C/[C@H](OC)[C@@H](OC(N)=O)/C(C)=C/[C@@H]1C)C2=O`, for which the residual activity in experiment [1] was 85%; in experiment [2] it was 110%; in experiment [3] it was 112%; in experiment [4], 107%; in [5], 95%; in [6], 95%. Further, the residual activity in [7] turned out to be 96%; in experiment [8], 96%; in [9] it was 105%; in experiment [10] it was 109%.
